Results filed as inconclusive are left out. Active and inactive are the calls of the source. Unless noted, calls follow the shape of the dose curve; as a rule, active = well fitted inhibition curve with a large enough effect; inconclusive = small, poorly fitted or top-dose-only effect; inactive = flat fitted curve, though single readings scatter.
Tests used:
[1] = Stat Signaling Pathway (AID 446; active = well fitted curve in either direction with a large enough effect, not every such curve was filed as active;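 also: ME-180 cervical cancer cells given 40 pM IL-6 alongside compound; SIE-controlled beta-lactamase reporter measured as 460/530 nm FRET emission ratio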)
Procedure, shortened: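 ME-180 SIE-bla cells; overnight plating; cpd + IL-6 40 pM, 5 h, 37 C; LiveBLAzer 2.5 h RT; 460/530 nm emission ratio. Normalized to 300 pM IL-6 and 125 nM JAK inhibitor controls.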

CP185 = experiment: qHTS profiling for inhibitors of Plasmodium falciparum proliferation (AID 504749); also: nearly all actives have a fitted effect of over 60% in size; also: potency is read from the fitted curve at half-maximal effect; conditions: P. falciparum in erythrocytes, SYBR Green DNA, 72 h; series mostly up to 12.8 µM
Procedure, shortened: (§1)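 Infected RBCs, 0.3% parasitemia/2.5% Hct final; cpd 72 h, 37 C, 5% CO2; lysis buffer with saponin/triton/SYBR Green I, o/n RT dark; FI 485/535; norm. to artemisinin (0.29 uM) and DMSO.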

CP191 = experiment: as above; conditions: P. falciparum in erythrocytes, SYBR Green DNA, 72 h; series mostly up to 12.8 µM
Procedure, shortened: as §1

CP192 = experiment: as above; conditions: P. falciparum in erythrocytes, SYBR Green DNA, 72 h; series mostly up to 12.8 µM
Procedure, shortened: as §1

CP211 = experiment: as above; conditions: P. falciparum in erythrocytes, SYBR Green DNA, 72 h; series mostly up to 12.8 µM
Procedure, shortened: as §1

CP262 = experiment: as above; conditions: P. falciparum in erythrocytes, SYBR Green DNA, 72 h; series mostly up to 12.8 µM
Procedure, shortened: as §1

CP268 = experiment: as above; conditions: P. falciparum in erythrocytes, SYBR Green DNA, 72 h; series mostly up to 12.8 µM
Procedure, shortened: as §1

CP269 = experiment: as above; conditions: P. falciparum in erythrocytes, SYBR Green DNA, 72 h; series mostly up to 12.8 µM
Procedure, shortened: as §1

CP305 = experiment: as above; conditions: P. falciparum in erythrocytes, SYBR Green DNA, 72 h; series mostly up to 12.8 µM
Procedure, shortened: as §1

CP315 = experiment: as above; conditions: P. falciparum in erythrocytes, SYBR Green DNA, 72 h; series mostly up to 12.8 µM
Procedure, shortened: as §1

CP325 = experiment: as above; conditions: P. falciparum in erythrocytes, SYBR Green DNA, 72 h; series mostly up to 12.8 µM
Procedure, shortened: as §1

CP329 = experiment: as above; conditions: P. falciparum in erythrocytes, SYBR Green DNA, 72 h; series mostly up to 12.8 µM
Procedure, shortened: as §1

FAB9 = experiment: as above; conditions: P. falciparum in erythrocytes, SYBR Green DNA, 72 h; series mostly up to 12.8 µM
Procedure, shortened: as §1

JCK = experiment: as above; conditions: P. falciparum in erythrocytes, SYBR Green DNA, 72 h; series mostly up to 12.8 µM
Procedure, shortened: as §1

PC49 = experiment: as above; conditions: P. falciparum in erythrocytes, SYBR Green DNA, 72 h; series mostly up to 12.8 µM
Procedure, shortened: as §1

TAB113 = experiment: as above; conditions: P. falciparum in erythrocytes, SYBR Green DNA, 72 h; series mostly up to 12.8 µM
Procedure, shortened: as §1

GB4 = experiment: as above; conditions: P. falciparum in erythrocytes, SYBR Green DNA, 72 h; series mostly up to 12.8 µM
Procedure, shortened: as §1

AS120 = experiment: as above; conditions: P. falciparum in erythrocytes, SYBR Green DNA, 72 h; series mostly up to 12.8 µM
Procedure, shortened: as §1

ATS189 = experiment: as above; conditions: P. falciparum in erythrocytes, SYBR Green DNA, 72 h; series mostly up to 12.8 µM
Procedure, shortened: as §1

N140 = experiment: as above; conditions: P. falciparum in erythrocytes, SYBR Green DNA, 72 h; series mostly up to 12.8 µM
Procedure, shortened: as §1

Measured: Potency

CCO[C@H]1O[C@@H]([C@H](COCc2ccccc2)OCc2ccccc2)[C@@H](OCc2ccccc2)[C@H]1O
not listed: GB4 | AS120 | ATS189 | N140
inactive: all other assays above

CCN(CC)[C@@H](C)CN1c2ccccc2Sc2ccccc21
active: GB4 5.73 µM
not listed: CP191 | CP268 | TAB113 | AS120 | ATS189 | N140
inactive: all other assays above

C=C(C)[C@H]1CC[C@]2(CO)CC[C@]3(C)[C@@H](CC[C@H]4[C@@]5(C)CC[C@@H](O)C(C)(C)[C@@H]5CC[C@@]43C)[C@H]12
inactive: [1]

C1CCC(C(C[C@@H]2CCCCN2)C2CCCCC2)CC1
inactive: [1]

CC=C(/C(=C/C)c1ccc(O)cc1)c1ccc(O)cc1
inactive: all assays above

FC(F)(F)c1ccccc1-c1ccc2ncnc(NC3CCNCC3)c2c1
inactive: [1]

C[C@@H](CN1c2ccccc2Sc2ccccc21)N(C)C
inactive: [1]

CO[C@]1(NC(=O)[C@H](C(=O)O)c2ccc(O)cc2)C(=O)N2C(C(=O)O)=C(CSc3nnnn3C)CO[C@H]21
not listed: CP315
inactive: all other assays above

O=C(OC[C@@H](O)CO)c1ccccc1Nc1ccnc2cc(Cl)ccc12
not listed: GB4
inactive: all other assays above

CCC(C)(C)C(=O)O[C@@H]1C[C@H](C)C=C2C=C[C@H](C)[C@@H](CC[C@H]3C[C@@H](O)CC(=O)O3)[C@H]21
not listed: TAB113 | GB4
inactive: all other assays above

O=C(O)[C@@H]1[C@@H]2C[C@H]3c4[nH]c5ccccc5c4CCN3C[C@@H]2CC[C@@H]1O
inactive: [1] | CP268 | CP305 | JCK | N140 | PC49

CC(C)(C)NC(=O)[C@@H]1C[C@H]2CCCC[C@@H]2CN1C[C@H](O)[C@H](Cc1ccccc1)NC(=O)[C@@H](CC(N)=O)NC(=O)c1ccc2ccccc2n1
inactive: [1]

COC(=O)[C@@H]1[C@@H]2C[C@H]3c4[nH]c5cc(OC)ccc5c4CCN3C[C@@H]2C[C@H](OC(=O)/C=C\c2cc(OC)c(OC)c(OC)c2)[C@H]1OC
inactive: [1] | CP185 | CP262 | CP329 | FAB9
active: AS120 3.55 µM | GB4 5.1 µM | N140 3.55 µM

CC1(C)OC2CC(=O)OC[C@@]23C1CC(=O)[C@]1(C)C3CC[C@@]2(C)C(c3ccoc3)OC(=O)C3O[C@@]321 (stereo not given in full)
not listed: [1]
inactive: all other assays above

O=C1OC(CO)C(O)C(O)C1O (stereo not given)
not listed: [1]
inactive: all other assays above

CN1CC(=O)N=C1N
not listed: [1]
inactive: all other assays above

CCCC(=O)O[C@]1(C(=O)CO)CCC2[C@@H]3CCC4=CC(=O)CC[C@]4(C)C3C(O)C[C@]21C (stereo not given in full)
not listed: [1]
inactive: all other assays above

OCC1OC([S-])[C@H](O)C(O)C1O.[Au+] (stereo not given in full)
not listed: [1]
inactive: all other assays above

CC1(C)OC2CO[C@]3(COS(N)(=O)=O)OC(C)(C)OC3C2O1 (stereo not given in full)
not listed: [1]
inactive: all other assays above

COc1cc(C2c3cc4c(cc3C(O[C@@H]3OC5COC(c6cccs6)OC5C(O)C3O)C3COC(=O)C23)OCO4)cc(OC)c1O (stereo not given in full)
active: AS120 1 µM | ATS189 2.24 µM | CP185 2.24 µM | CP191 2.24 µM | CP192 4.26 µM | CP211 3.38 µM | CP262 8.49 µM | CP268 4.26 µM | CP269 1.69 µM | CP305 1.69 µM | CP315 3.79 µM | CP325 4.78 µM | CP329 4.26 µM | FAB9 2.24 µM | GB4 2.39 µM | JCK 4.47 µM | N140 1 µM | PC49 4.47 µM | TAB113 2.24 µM

COc1ccc2cc(C(C)CO)ccc2c1 (stereo not given)
not listed: [1] | TAB113
inactive: all other assays above

CC(=O)N[C@H](CC(C)C)C(=O)O
not listed: [1]
inactive: all other assays above

COC1C=CO[C@@]2(C)Oc3c(C)c(O)c4c(O)c(c5c(nc6cc(C)ccn65)c4c3C2=O)NC(=O)/C(C)=C\C=CC(C)C(O)[C@@H](C)C(O)C(C)[C@@H](OC(C)=O)C1C (stereo not given in full)
active: AS120 2.51 µM | ATS189 12.6 µM | CP185 10 µM | CP191 11.2 µM | CP192 10.7 µM | CP211 15.1 µM | CP268 12 µM | CP269 10.7 µM | CP315 7.57 µM | GB4 3.79 µM | N140 3.55 µM | TAB113 12.6 µM

CC(=O)OC1CCC2C3CCc4cc(O)ccc4C3CCC12C (stereo not given)
not listed: [1]
inactive: all other assays above

C[C@]1(c2ccccc2)OC(C(=O)O)=CC1=O
not listed: [1]
inactive: all other assays above

COC1C=CO[C@@]2(C)Oc3c(C)c(O)c4c(O)c(c(C=NN5CCN(C)CC5)c(O)c4c3C2=O)NC(=O)/C(C)=C\C=CC(C)C(O)[C@@H](C)C(O)C(C)[C@H](OC(C)=O)C1C (stereo not given in full)
active: AS120 0.282 µM | ATS189 1.58 µM | CP185 3.16 µM | CP191 2.82 µM | CP192 4.26 µM | CP211 4.26 µM | CP262 2.13 µM | CP268 4.78 µM | CP269 4.26 µM | CP305 3.79 µM | CP315 4.78 µM | CP325 4.78 µM | CP329 3.38 µM | GB4 0.953 µM | N140 0.199 µM | PC49 1.41 µM | TAB113 0.316 µM

CN(C)CCc1c[nH]c2ccc(CC3COC(=O)N3)cc12 (stereo not given)
not listed: [1] | CP262
inactive: all other assays above

From PubChem BioAssay (NCATS)
